Bioassay records deposited in PubChem by National Center for Advancing Translational Sciences (NCATS).
PINK1 modulator: changes PINK1 expression; Potency, µM (top dose mostly 76.6 µM), most hits filed as activators; PINK1 immunofluorescence, high-content cytometry, 24 h; actives 0.2% (n = 410,000); active means well fitted activation curve with a large enough effect; inconclusive means small, poorly fitted or top-dose-only effect; cell line not stated here; further: nearly all actives have a fitted effect of over 65% in size
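Measures PINK1 amount and localization on or inside mitochondria by immunofluorescence. Stable cells get compounds at 5 concentrations for 24 hours before fixation and staining; CCCP controls included.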
MCF10A rerep: inducers of DNA re-replication in MCF 10A breast cells; MCF 10A DNA re-replication, Hoechst nuclear intensity, 48 h; Potency, µM (titrated, usually from 46.1 µM), most hits filed as activators; actives 2.9% (n = 350,000); AID 624296; further: nearly all actives have a fitted effect of over 50% in size
KB-V1 MDR tox: kills drug-selected multidrug resistant KB-V1 cells. AID 1347076. actives 3.4% (n = 400,000). KB-V1 MDR cells viability, CellTiter-Glo, 72 h. Potency, µM (series often up to 46.1 µM), hits mostly cytotoxic; further: nearly all actives have a fitted effect of over 60% in size
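KB-V1, DMEM (no phenol red) + 10% FBS; cpd pin-transferred, titration series; 72 h, 37 degrees C; CellTiter-Glo, luminescence. Data normalized, curve-fit.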
TSG101-PTAP inh: blocks PTAP/TSG101 interaction to inhibit HIV-1 budding | 340,000 tested, under 10 active | Potency, µM (doses to about 115 µM), hits mostly inhibitors | Fluorescence polarization, FITC-PTAP peptide / Tsg101 binding | Q99816; active means well fitted inhibition curve with a large enough effect in the main read-out, with a control signal flat, not every such curve was filed as active; inconclusive means small, poorly fitted or top-dose-only effect, or effect the other way, or a change in a side signal; inactive means no such curve, though single readings can be large or run the other way
Target sequence (Q99816 whole entry, looked up): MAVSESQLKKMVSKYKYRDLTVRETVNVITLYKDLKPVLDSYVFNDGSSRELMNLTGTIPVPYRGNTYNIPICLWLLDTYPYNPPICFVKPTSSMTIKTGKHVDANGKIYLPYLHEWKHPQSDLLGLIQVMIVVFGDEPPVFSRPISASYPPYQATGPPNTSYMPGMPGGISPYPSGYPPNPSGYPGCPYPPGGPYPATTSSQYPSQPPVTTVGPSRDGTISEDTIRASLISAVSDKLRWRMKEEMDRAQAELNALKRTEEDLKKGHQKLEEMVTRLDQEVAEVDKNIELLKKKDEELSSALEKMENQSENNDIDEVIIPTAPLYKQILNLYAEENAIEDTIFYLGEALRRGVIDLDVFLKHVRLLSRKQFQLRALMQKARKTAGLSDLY
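Compounds were pin-transferred onto Tsg101 binding domain (10 uM final) in HEPES pH 7.5 buffer, then FITC-PTAP peptide was added at 50 nM final. After 20 min at RT, polarization reported peptide displacement across a qHTS concentration series.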
SW480 rereplic: DNA re-replication induction in SW480 cells; SW480 DNA re-replication, Hoechst DNA content imaging, 48 h; Potency, µM (doses to about 46.1 µM), hits mostly activators; actives 1.8% (n = 340,000); further: nearly all actives have a fitted effect of over 55% in size
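First, 250 cells per well were seeded. Next, compound or vehicle (23 nL) was pinned in, plates sat 48 hr at 37 C. Finally Hoechst was added for 40 min before fluorescence scanning.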
KB-3-1 cytotox: KB-3-1 parental cell cytotoxicity | KB-3-1 viability, CellTiter-Glo ATP luminescence, 72 h | Potency, µM (titrated, usually from 46.1 µM), hits mostly cytotoxic | actives 1.4% (n = 400,000) | AID 1347075; further: nearly all actives have a fitted effect of over 60% in size
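Luminescent ATP read-out (CellTiter-Glo) measures survival of drug-naive KB-3-1 cells after 72 h compound exposure at 37 °C. Titration series was screened from lowest to highest concentration, with DMSO vehicle plates as background controls.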
Of the large screens only hits and unclear results are named; the others gave an inactive call. This is a sample that favours compounds with a hit; in the whole collection about 6.8% have one here. Unless noted, the call rests on the fitted dose curve; in most records, active means well fitted curve in the direction sought with a large enough effect; inconclusive means small, poorly fitted or top-dose-only effect, or another doubt; inactive means no such curve, though single readings can be large; an effect the other way counts as inactive or inconclusive.

CCC1=C(CC2NCCc3ccccc32)CC2c3cc(OC)c(OC)cc3CCN2C1 (stereo not drawn)	MCF10A rerep inconclusive, KB-V1 MDR tox inconclusive, SW480 rereplic inconclusive, KB-3-1 cytotox 6.51µM
CCOc1ccc(NS(=O)(=O)c2ccc(-c3cnc(C4CC4)o3)cc2)cc1	MCF10A rerep 6.51µM, KB-V1 MDR tox 16.4µM, KB-3-1 cytotox inconclusive
COc1ccccc1NC(=O)C1CCN(c2cnccn2)CC1	none (no result: MCF10A rerep, TSG101-PTAP inh, SW480 rereplic)
COc1ccc(C2C3=C(CCCC3=O)N(CC(=O)O)C3=C2C(=O)CCC3)cc1Br	none (no result: MCF10A rerep, TSG101-PTAP inh, SW480 rereplic)
CCNC1=C(Cl)C(=O)c2ccccc2C1=O	MCF10A rerep inconclusive, KB-V1 MDR tox inconclusive, SW480 rereplic inconclusive, KB-3-1 cytotox inconclusive
Cc1cccn2c(=O)c(C(=O)NC3CC(C)CC(C)(C)C3)c(O)nc12 (stereo not drawn)	PINK1 modulator inconclusive, MCF10A rerep inconclusive, KB-V1 MDR tox 23.1µM, KB-3-1 cytotox inconclusive
COc1ccc(C(=O)NCCS(=O)(=O)N2CCN(C(=O)c3ccco3)CC2)cc1	SW480 rereplic 4.1µM
C(=N\Nc1nc2ccccc2[nH]1)/c1ccc2ncccc2c1	MCF10A rerep inconclusive, KB-V1 MDR tox inconclusive, KB-3-1 cytotox 1µM
Cc1ccc(C(C)CCN2CCOc3ccc(CN4CCOCC4)cc3C2)o1 (stereo not drawn)	none (no result: MCF10A rerep, KB-V1 MDR tox, TSG101-PTAP inh, SW480 rereplic, KB-3-1 cytotox)
Cc1cccc(Nc2ncnc(N)c2[N+](=O)[O-])n1	none
COCCN1C=C(C(=O)OC)C(c2ccccc2Cl)C(C(=O)OC)=C1	MCF10A rerep 13µM, SW480 rereplic 21µM
COc1ccc(C2=CC(c3ccc(N(C)C)cc3)n3nnnc3N2)cc1 (stereo not drawn)	none (no result: MCF10A rerep, TSG101-PTAP inh, SW480 rereplic)
Cc1ccc2nc(-c3ccc(SCC(=O)O)nc3)[nH]c2c1	none
COc1c(Cl)cccc1-c1cn2ccccc2n1	KB-V1 MDR tox 12µM
O=C(O)CC1(CC(=O)NCc2ccc(Cl)cc2)CCCCC1	MCF10A rerep 21µM
CN(C)c1ncc(S(=O)(=O)c2ccc(Cl)cc2)c(-c2ccc(Cl)cc2Cl)n1	KB-V1 MDR tox 18.4µM, KB-3-1 cytotox inconclusive
COc1ccc2nc(NC(=O)c3ccc(F)cc3)sc2c1	none
COC(=O)c1c(C(=O)c2ccc(Br)cc2)n(C)c2ccccc12	KB-V1 MDR tox 20.6µM, KB-3-1 cytotox inconclusive
Cc1cc(C)cc(S(=O)(=O)Nc2cccc(-c3ccc(N4CCOCC4)nn3)c2)c1	none (no result: MCF10A rerep, TSG101-PTAP inh, SW480 rereplic)
COc1ccc2[nH]c(C(=O)N/N=C/c3ccc(OC)c(O)c3)cc2c1	MCF10A rerep 2.06µM, KB-V1 MDR tox 9.2µM, SW480 rereplic 11.6µM, KB-3-1 cytotox 6.51µM
Cc1cccc(C)c1NC(=O)CCCn1c(=O)c2cccn2c2ccccc21	none (no result: MCF10A rerep, KB-V1 MDR tox, TSG101-PTAP inh, SW480 rereplic, KB-3-1 cytotox)
COc1cc(Nc2ccc(C)cc2)c([N+](=O)[O-])nc1[N+](=O)[O-]	KB-V1 MDR tox 5.8µM, KB-3-1 cytotox inconclusive
Cc1ccc(S(=O)(=O)N2CCC3(CC2)OCCN3S(=O)(=O)c2cccs2)cc1	MCF10A rerep inconclusive, SW480 rereplic inconclusive
O=C(NC12CC3CC(CC(C3)C1)C2)c1ccc(=O)oc1	none
Cc1ccc(S(=O)(=O)N2CCOCC2)cc1NC(=O)CN1CCC(Cc2ccccc2)CC1	KB-3-1 cytotox 21µM
COc1ccc(Cl)c2sc(NC(=O)c3ccc(S(=O)(=O)N4CCOCC4)cc3)nc12	none (no result: MCF10A rerep, TSG101-PTAP inh, SW480 rereplic)
COc1ccc(NC(=O)CN(C)C(=O)c2ccc(S(=O)(=O)N3CCOCC3)cc2)cc1	KB-V1 MDR tox inconclusive (no result: MCF10A rerep, TSG101-PTAP inh, SW480 rereplic)
CCOC(=O)c1cccc(N)c1	none (no result: PINK1 modulator, KB-V1 MDR tox, TSG101-PTAP inh, KB-3-1 cytotox)
CCN(C(=O)CSc1nc2ccccc2n1Cc1ccc(F)cc1Cl)c1ccccc1	KB-V1 MDR tox inconclusive (no result: MCF10A rerep, TSG101-PTAP inh, SW480 rereplic)
CCCCNCCOCCOc1ccc(C)cc1Br	MCF10A rerep inconclusive, KB-V1 MDR tox 16µM, SW480 rereplic inconclusive
Cc1cccc(NC(=O)c2ccc(COc3ccc4ccccc4c3)o2)n1	MCF10A rerep inconclusive
O=C(NC1CCCCCC1)C1c2ccccc2C(=O)N1Cc1ccco1 (stereo not drawn)	KB-V1 MDR tox 21µM
O=C(N/N=C/c1ccc[nH]1)c1ccccc1O	KB-V1 MDR tox 5.2µM, SW480 rereplic inconclusive, KB-3-1 cytotox inconclusive
